# Screens: PubChem BioAssay, National Center for Advancing Translational Sciences (NCATS)
# Eya2 inh – blocks the phosphatase activity of human Eya2; 330,000 compounds, 0.006% hits; recombinant Eya2, OMFP fluorescence dephosphorylation (OMFP is methylfluorescein phosphate); Potency, µM (series often up to 76.9 µM), for inactives: at the top dose activity, negative = inhibition, most hits filed as inhibitors; O00167; also: % is scaled to controls: 0 for no effect and ±100 for the full control effect
#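 Eya2 (0.2 uM) preincubated 10 min at ambient with compound, then OMFP substrate added at 50 uM; 10 min reaction in 50 mM HEPES pH 7.5, 50 mM NaCl, 5 uM MgCl2, 0.05% BSA, 1 mM DTT. Fluorescence read at Ex 485/Em 525 nm.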
# PTAP TSG101 blk – blocks PTAP/TSG101 interaction to inhibit HIV-1 budding; 340,000 tested, under 10 active; Potency, µM (series often up to 115 µM), inactives show top-dose activity change, negative = inhibition, usual class: inhibitors; Fluorescence polarization, FITC-PTAP peptide / Tsg101 binding; Q99816; active = well fitted inhibition curve with a large enough effect in the main read-out, with a control signal flat, not every such curve was filed as active; inconclusive = small, poorly fitted or top-dose-only effect, or effect the other way, or a change in a side signal; inactive = no such curve, though single readings can be large or run the other way; also: % of control where 0% means no effect
# Target sequence (Q99816 whole entry, looked up): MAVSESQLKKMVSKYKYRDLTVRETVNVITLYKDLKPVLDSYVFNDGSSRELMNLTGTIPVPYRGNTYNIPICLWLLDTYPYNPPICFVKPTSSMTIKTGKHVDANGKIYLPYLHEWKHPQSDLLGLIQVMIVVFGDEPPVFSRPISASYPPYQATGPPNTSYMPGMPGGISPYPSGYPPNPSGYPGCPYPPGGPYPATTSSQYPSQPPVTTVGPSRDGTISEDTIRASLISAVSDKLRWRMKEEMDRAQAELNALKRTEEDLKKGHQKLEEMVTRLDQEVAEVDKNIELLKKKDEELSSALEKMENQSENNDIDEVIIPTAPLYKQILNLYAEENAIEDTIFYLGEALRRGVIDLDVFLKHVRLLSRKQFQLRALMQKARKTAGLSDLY
#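 Compounds were pin-transferred onto Tsg101 binding domain (10 uM final) in HEPES pH 7.5 buffer, then FITC-PTAP peptide was added at 50 nM final. After 20 min at RT, polarization reported peptide displacement across a qHTS concentration series.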
# 12-LOX inh – inhibitors of human 12S-lipoxygenase ALOX12; P18054; AID 1671190; Potency, µM (series often up to 108 µM), inactives show at the highest dose activity change, negative = inhibition, hits mostly inhibitors; purified 12hLO, xylenol orange hydroperoxide absorbance; 580,000 compounds, 1.1% hits; also: % is scaled to controls: 0 for no effect and ±100 for the full control effect
#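 Purified human 12hLO (150 nM final) in 25 mM Hepes, 0.01% Triton X-100, pH 7.0 was preincubated 15 min at room temperature with compound. Then 40 uM arachidonic acid was added, 30 min. Hydroperoxide was read by Fe-XO absorbance ratio 573/405 nm.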
# USP2a inh – inhibitors of human ubiquitin-specific protease USP2a; 330,000 compounds, 0.01% hits; USP2 core, Ub-CHOP2 coupled fluorogenic reporter, 485/531; Potency, µM (titrated, usually from 38.3 µM), without a hit: at the top dose activity change, negative = inhibition, hits mostly inhibitors; O75604; AID 463254;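 also: plate controls were DMSO wells for no effect and full inhibition by NEM control for full effect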
#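 USP2 core (10nM final) preincubated 30min RT with compound in 20mM Tris-HCl pH 8.0, 2mM CaCl2, 2mM beta-mercaptoethanol, 0.05% CHAPS; 25nM Ub-CHOP2 plus 25nM reporter substrate added, fluorescence (Ex485/Em531) read after 60min.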
# * marks the source's active call; other numbers are inactive results; ? = inconclusive; . = no result given; ! = a repeat was not active; [ ] = dose if it differs, or a comment. In the library only some 1.1% were active in any assay of this set; here they are far more common. Unless noted, calls follow the shape of the dose curve; as a rule, active = well fitted curve in the direction sought with a large enough effect; inconclusive = small, poorly fitted or top-dose-only effect, or another doubt; inactive = no such curve, though single readings can be large; an effect the other way counts as inactive or inconclusive. Potency is read from the fitted curve at half-maximal effect.
SMILES,Eya2 inh,PTAP TSG101 blk,12-LOX inh,USP2a inh
COc1ccc(-n2c(=S)[nH]c3ccccc3c2=S)cc1,4%,-7%,-2%,0%
O=C1C2CC=C(Cl)CC2C(=O)N1CC1OCCc2ccccc21 (stereo unspecified),-3%,-4%,20µM*,-1%
COC(=O)CCS(=O)(=O)c1ccc(Cc2ccc(S(=O)(=O)CCC(=O)OC)cc2)cc1,.,.,-34%,.
C=CCOc1cccc(/C=C(\C#N)c2nc3ccccc3[nH]2)c1,.,.,22%,.
CCN1/C(=C/c2ccc3cc(C)ccc3[n+]2C)Sc2ccc3sccc3c21,1%,-1%,45µM*,0%
Cc1cccc(OCC(O)CN2CCCN(c3ccc(C(F)(F)F)cn3)CC2)c1 (stereo unspecified),.,.,13µM*,.
CCNc1nc2ccccc2nc1C(C#N)S(=O)(=O)c1ccc(C)c(C)c1 (stereo unspecified),.,.,14µM*,.
CC(C)c1nc(-c2ccc(OC3CCN(S(=O)(=O)Cc4ccccc4)C3)cc2)no1 (stereo unspecified),.,.,27%,.
CCOC(=O)NC1(Nc2cccc(Cl)c2)Oc2ccccc2O1,-36%,-1%,45µM*,-5%
C#CCOc1ccc(C2C(C#N)=C(N)Oc3cc(O)ccc32)cc1 (stereo unspecified),-1%,-2%,28µM*,-2%
O=c1cc(O)nc(-c2ccc(Cl)cc2)s1,6%,-4%,45µM*,12%
COc1nccnc1NS(=O)(=O)c1ccc(NC(=S)NC(=O)c2ccccc2F)cc1,-5%,-1%,45µM*,1%
CC1Sc2ccc(C(=O)NNC(=O)CSc3cccc4cccnc34)cc2NC1=O (stereo unspecified),.,.,7.9µM*,.
CCCN(CCC)C(=O)CCCC(=O)N(C)Cc1ccsc1,.,.,-1%,.
S=c1[nH]c(-c2cccc(Cl)c2)cs1,.,.,8.9µM*,.
Fc1ccc(OCc2nc(C3CCNC3)no2)cc1 (stereo unspecified),.,.,29%,.
CCC(=O)N1CCN(c2nc3c(s2)CC(C(=O)Nc2ccc4c(c2)OCO4)CC3)CC1 (stereo unspecified),.,.,-4%,.
Cc1occc1C(=O)N(C)CC1CCCN(CCc2ccc(Cl)cc2)C1 (stereo unspecified),.,.,45µM*,.
OCc1cccc(-c2csc(C(O)c3ccccc3)n2)c1 (stereo unspecified),.,.,0%,.
Cc1ccc(-n2[nH]c(CSc3nnnn3-c3ccccc3)cc2=O)cc1,.,.,50µM*,.
O=C(/C=C/c1ccccc1)OC/C=C/c1ccccc1,.,.,-7%[176 µM],.
C=CCNC(=S)NNC(N)=S,.,.,8.9µM*,.
CC(C)(C)c1nnc(NC(=O)CS(=O)(=O)Cc2ccccc2)s1,5%,-1%,40µM*!,7%
O=C(COc1ccc(-c2nnc3n2CCCC3)cc1)Nc1ccc(Br)cc1,.,.,4%,.
CCOc1cc(/C=C(\C#N)C(=O)Nc2cccc(C(=O)O)c2)cc(Br)c1OC(=O)c1ccc(OC)cc1,3%,0%,45µM*,-17%
SMILES,Eya2 inh,PTAP TSG101 blk,12-LOX inh,USP2a inh
CC(NC(=O)C1CCN(c2cc(C(F)(F)F)ncn2)CC1)c1ccccc1 (stereo unspecified),.,.,45µM*,.
Cc1cccc(NC(=O)NNS(=O)(=O)c2ccc(F)cc2)c1,2%,-5%,6%,1%
Cc1ccc2cc(NC(=O)c3ccccc3C)ccc2n1,12%,-1%,-14%,6%
Cc1ccnc(NC(=S)N2CCN(c3cccc(C(F)(F)F)c3)CC2)c1,7%,1%,22µM*,3%
COc1cccc(N2CCN(c3nc(C(=O)NCc4ccncc4)cs3)CC2)c1,.,.,49%,.
Cc1ccccc1Cc1cnc(N)s1,.,.,43%,.
O=C1C(n2ccc3ccccc32)c2cccc(F)c2N1Cc1ccc(C(F)(F)F)cc1 (stereo unspecified),.,.,45µM*,.
COc1ccc(C(=O)N2CCC3(CC2)NC(=O)N(Cc2ccc(F)cc2)C3=O)c(OC)c1,.,.,1%,.
Cc1cnc(CNc2ncnc3ccc(-c4ccc(C(=O)N(C)C)cc4)cc23)cn1,.,.,-24%,.
O=C(NC(=S)NC1CCCCC1)c1ccccc1,-1%,0%,35µM*,4%
Cc1ccc(NC(=S)NC(=O)c2ccccc2)cc1NC(=S)NC(=O)c1ccccc1,3%,1%,4µM*,2%
COc1ccc(-n2nc3n(c2=O)CCN([S+](=O)([O-])c2ccccc2)C3)cc1,.,.,9%[6.33 µM],.
CC(C)Cn1cc(NC(=O)Nc2cccc(C(F)(F)F)c2)c2ccccc2c1=O,.,.,7.1µM*,.
O=C(OCCC12CC3CC(CC(C3)C1)C2)c1ccc(NCc2cc(O)ccc2O)cc1,.,2%,5.6µM*,.
CN(C)Cc1cccc(-c2cc3c(ccn3Cc3cccnc3)c(C3=CCOCC3)n2)c1,.,.,13%[176 µM],.
Cc1ccccc1CNC(=O)/C=C\C(=O)O,0%,-1%,?,3%
CCOC(=O)C1(CCOc2ccccc2)CCN(Cc2cc(OC)ccc2OC)CC1,2%,-5%,-9%,4%
O=C1C=C(NCCc2cc(Br)c(O)c(Br)c2)C(=O)c2ncccc21,.,-11%,35µM*,.
Cc1cccc(C)c1NC(=O)CNC(=O)C(C)N1CCN(c2cccc(Cl)c2)CC1 (stereo unspecified),0%,-4%,-1%,0%
CC1=CCC2C(C1)C2(C)C (stereo unspecified),.,.,79µM*,.
Cc1ccc(NC(=O)Cn2c(O)c(N=NS(=O)(=O)c3ccc(C)cc3)c3ccccc32)cc1,-9%,-5%,14µM*,2%
CCCCCn1nc(C(=O)NCC2CCOC2)c2ccccc2c1=O (stereo unspecified),.,.,11%,.
Cc1cc(C)cc(NC(=O)C2CCN(C(=O)c3ncn4c3COC(c3ccccc3)C4)CC2)c1 (stereo unspecified),.,.,14%,.
CN1C(=O)C2(c3ccccc31)C1CCCC=C1C(C#N)=C(N)C2(C#N)C#N (stereo unspecified),10%,-1%,45µM*,1%
CCC(c1nc2ccccc2[nH]1)N(C(=O)Cc1cc(OC)cc(OC)c1)c1ccc(N2CCOCC2)cc1 (stereo unspecified),.,.,1%,.
SMILES,Eya2 inh,PTAP TSG101 blk,12-LOX inh,USP2a inh
O=C(CN1CCc2ccccc2C1)N1N=C(c2cccs2)CC1c1cccs1 (stereo unspecified),.,.,-11%,.
COc1ccc2c(c1)C1NC(=S)N[C@@](C)(O2)C1C(=O)Nc1ccccc1 (stereo partly specified),11%,-4%,?,1%
Cc1nc(CC(=O)NCc2ccc3[nH]c(-c4ccc(F)cc4)c(C)c3c2)cs1,.,.,59%,.
Nc1nccnc1C(=O)NCc1ccc(F)cc1,.,.,39%,.
N#Cc1c(-c2cccc(Br)c2)cc(-c2ccco2)[nH]c1=O,0%,-2%,18µM*,9%
COc1ccc(Cc2n[nH]c(=S)n2CC(C)C)cc1,.,.,14µM*,.
Cc1cccc(N/N=C/c2ccc(Cl)c(Cl)c2)c1,.,.,4µM*,.
c1ccc(-c2nnc(CSc3nc(C4CC4)n(-c4ccccc4)n3)o2)cc1,.,.,22%,.
COc1ccc(-c2cc3c(=O)n(CCNC(=O)c4cccc(OC)c4OC)ccn3n2)cc1,.,.,40%,.
